# Source: PubChem BioAssay
# A number with no mark means an inactive call. For part of these data: Entries with a potency or affinity are not part of this list. Activity calls are given as the source filed them. Unless noted, how the calls were made is not given here.
# Experiments:
# [1] = antimalarial activity against Dd2 strain (AID 2302;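 active means growth inhibition above 50% at the single 2 µM test dose, taken to imply half-maximal potency below 2 µM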;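 further: 0% = DMSO untreated growth and 100% = chloroquine plus artemisinin killed control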); settings: P. falciparum Dd2 in RBCs, LDH growth readout, 72 h; at 2 µM; stronger effect = higher value
# [2] = HepG2 cytotoxicity, primary screen, cytotoxicity control for P. falciparum antimalarial project, cell-based, ATP luminescence (AID 2303;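 active means inhibition above 50%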;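 further: 0% = DMSO wells and 100% = digitonin-killed cells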); settings: HepG2 viability, 24-48 h, at 10 µM, stronger effect = higher value
# [3] = molecular target: L-lactate dehydrogenase (Plasmodium falciparum (isolate CDC / Honduras)) (UniProt Q27743); assay: PfLDH activity inhibition – cell lysate, 3D7 strain, counter-screen for P. falciparum growth inhibition project (AID 2304);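 further: 0% = vehicle and 100% = reference inhibitor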; settings: P. falciparum 3D7 crude extract, LDH APAD/NBT absorbance; at 2 µM; stronger effect = higher value
# Chain of L-lactate dehydrogenase (Plasmodium falciparum (isolate CDC / Honduras)) (Q27743 whole entry, looked up): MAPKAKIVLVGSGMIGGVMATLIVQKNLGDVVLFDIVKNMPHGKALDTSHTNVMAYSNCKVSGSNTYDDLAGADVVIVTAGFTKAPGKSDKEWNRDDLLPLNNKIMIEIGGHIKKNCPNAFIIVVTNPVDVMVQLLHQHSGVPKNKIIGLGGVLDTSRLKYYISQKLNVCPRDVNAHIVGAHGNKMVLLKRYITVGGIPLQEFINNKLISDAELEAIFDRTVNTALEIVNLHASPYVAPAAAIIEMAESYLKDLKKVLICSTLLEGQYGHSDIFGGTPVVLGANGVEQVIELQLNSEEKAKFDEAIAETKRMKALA
# [4] = inhibition of 3D7 malaria parasite growth – strain 3D7 (AID 2306);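 further: 0% = DMSO wells and 100% = chloroquine plus artemisinin control wells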; settings: P. falciparum 3D7 erythrocytic growth, LDH absorbance, 72 h; at 2 µM; stronger effect = higher value
# [5] = molecular target: Calcium-dependent protein kinase 1 (Plasmodium falciparum (isolate 3D7)) (UniProt P62344); assay: PfCDPK1 kinase inhibitors, biochemical, TCAMS library (AID 1159585; cut-off not given, nearly all actives have IC50 up to about 0.98 µM;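 further: inhibitors leave more ATP so luminescence rises with inhibition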); settings: recombinant PfCDPK1, Kinase-Glo ATP depletion luminescence
# Chain of Calcium-dependent protein kinase 1 (Plasmodium falciparum (isolate 3D7)) (P62344 whole entry, looked up): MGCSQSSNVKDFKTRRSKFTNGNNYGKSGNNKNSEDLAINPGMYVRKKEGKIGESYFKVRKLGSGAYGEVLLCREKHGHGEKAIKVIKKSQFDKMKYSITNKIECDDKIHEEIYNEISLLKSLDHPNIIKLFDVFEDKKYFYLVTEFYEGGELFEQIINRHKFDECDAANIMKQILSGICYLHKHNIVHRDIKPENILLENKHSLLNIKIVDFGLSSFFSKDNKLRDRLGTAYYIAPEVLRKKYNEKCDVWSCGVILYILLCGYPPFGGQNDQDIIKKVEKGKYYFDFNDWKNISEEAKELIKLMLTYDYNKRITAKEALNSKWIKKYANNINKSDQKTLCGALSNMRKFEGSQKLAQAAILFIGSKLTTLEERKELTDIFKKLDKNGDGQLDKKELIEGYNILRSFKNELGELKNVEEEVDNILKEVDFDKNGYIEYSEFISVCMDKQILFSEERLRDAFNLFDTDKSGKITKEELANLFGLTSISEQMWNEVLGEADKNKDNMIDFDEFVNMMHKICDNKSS
# [6] = molecular target: Plasmodium falciparum protein kinase 6 (PK6, PF3D7_1337100) (UniProt Q8IDW1); assay: PfPK6 kinase inhibitors, biochemical, TCAMS library (AID 1159586); settings: recombinant PfPK6, Kinase-Glo ATP depletion luminescence
# Chain of Plasmodium falciparum protein kinase 6 (PK6, PF3D7_1337100) (Q8IDW1 1-305): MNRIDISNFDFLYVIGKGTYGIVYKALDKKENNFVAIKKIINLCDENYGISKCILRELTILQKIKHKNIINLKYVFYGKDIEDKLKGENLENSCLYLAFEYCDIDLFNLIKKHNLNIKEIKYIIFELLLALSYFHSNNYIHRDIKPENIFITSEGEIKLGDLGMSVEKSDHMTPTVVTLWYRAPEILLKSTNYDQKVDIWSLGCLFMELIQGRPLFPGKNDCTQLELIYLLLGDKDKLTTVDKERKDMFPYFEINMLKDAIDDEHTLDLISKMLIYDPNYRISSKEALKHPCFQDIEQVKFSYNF
# [7] = molecular target: Protein kinase 7 (PK7), Plasmodium falciparum 3D7 (PF3D7_0213400) (UniProt Q7YTF7); assay: inhibition of Plasmodium PK7 catalytic activity – biochemical, TCAMS antimalarial set, Kinase-Glo luminescence (AID 1159587); settings: recombinant PfPK7, Kinase-Glo ATP depletion luminescence
# Chain of Protein kinase 7 (PK7), Plasmodium falciparum 3D7 (PF3D7_0213400) (Q7YTF7 1-343): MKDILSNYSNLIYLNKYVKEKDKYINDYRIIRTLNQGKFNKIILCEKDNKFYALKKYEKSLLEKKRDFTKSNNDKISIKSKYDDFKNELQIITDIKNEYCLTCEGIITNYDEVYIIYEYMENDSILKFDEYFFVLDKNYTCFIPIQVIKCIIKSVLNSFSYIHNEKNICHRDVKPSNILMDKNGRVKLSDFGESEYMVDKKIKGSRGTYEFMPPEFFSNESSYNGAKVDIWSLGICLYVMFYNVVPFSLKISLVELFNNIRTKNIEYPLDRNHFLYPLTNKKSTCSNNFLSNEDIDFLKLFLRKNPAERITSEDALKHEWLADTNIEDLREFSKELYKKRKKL
# [8] = molecular target: Calcium-dependent protein kinase 4 (Plasmodium falciparum (isolate 3D7)) (UniProt Q8IBS5); assay: PfCDPK4 kinase inhibitors, biochemical, TCAMS library (AID 1159588; cut-off not given, nearly all actives have IC50 up to about 0.91 µM); settings: recombinant PfCDPK4, Kinase-Glo ATP depletion luminescence
# Chain of Calcium-dependent protein kinase 4 (Plasmodium falciparum (isolate 3D7)) (Q8IBS5 whole entry, looked up): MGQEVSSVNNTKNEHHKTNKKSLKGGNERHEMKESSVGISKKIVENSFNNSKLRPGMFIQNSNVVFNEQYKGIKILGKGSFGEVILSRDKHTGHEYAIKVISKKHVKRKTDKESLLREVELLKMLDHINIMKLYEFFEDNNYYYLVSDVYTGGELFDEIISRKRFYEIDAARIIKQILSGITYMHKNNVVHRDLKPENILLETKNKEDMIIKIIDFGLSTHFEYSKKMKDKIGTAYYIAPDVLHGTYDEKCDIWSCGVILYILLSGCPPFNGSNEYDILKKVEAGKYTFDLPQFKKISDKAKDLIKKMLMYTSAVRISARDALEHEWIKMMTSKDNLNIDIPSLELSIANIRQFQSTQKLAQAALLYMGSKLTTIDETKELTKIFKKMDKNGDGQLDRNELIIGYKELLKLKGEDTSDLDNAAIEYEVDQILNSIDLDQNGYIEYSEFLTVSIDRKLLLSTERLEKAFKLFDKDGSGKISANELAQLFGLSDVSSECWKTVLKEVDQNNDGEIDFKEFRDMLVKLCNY
Compound,growth inhibition [1],inhibition [2],inhibition [3],growth inhibition [4],outcome [5],outcome [6],outcome [7],outcome [8]
CC(C)Cc1nc(N2CCOCC2)c2nnn(Cc3ccccc3)c2n1,76% (active),7%,-2%,98% (active),inactive,inactive,inactive,inactive
CC1(C)CCCN(Cc2c(O)ccc3c(=O)c(-c4nc5ccccc5s4)c(N)oc23)C1,100% (active),20%,-1%,101% (active),inactive,inactive,inactive,inactive
COc1ccc(C2=C(Nc3ccc4oc5ccccc5c4c3)c3ccccc3C2=O)cc1,92% (active),9%,5%,93% (active),inactive,inactive,inactive,inactive
Oc1[nH]c2ccccc2c1N=NC(=S)N1CCOCC1,75% (active),51% (active),6%,95% (active),inactive,inactive,inactive,inactive
CCCCOc1c(CCNCCCCNCCc2cc(F)c3ccccc3c2OCCCC)cc(F)c2ccccc12,78% (active),97% (active),-3%,96% (active),inactive,inactive,inactive,inactive
CC(NC(C)c1cccc(Cl)c1)C(=O)Nc1cc(C(F)(F)F)ccc1N1CCOCC1 (stereo unspecified),33%,30%,1%,89% (active),inactive,inactive,inactive,inactive
Cn1c(Nc2cc(C(C)(C)C)on2)nc2cc(Nc3ccnc(Nc4ccc(CS(C)(=O)=O)cc4)n3)ccc21,68% (active),37%,-1%,101% (active),inactive,inactive,inactive,inactive
CCCNCc1ccc(-c2ccc(CN(CCOC)C(=O)c3cccc(C#N)c3)cc2)nc1,14%,-2%,-2%,84% (active),inactive,inactive,inactive,inactive
Cc1ccccc1C1CCN(C2CCC(NC(=O)/C=C/c3c[nH]c4ccccc34)CC2)CC1 (stereo unspecified),51% (active),30%,2%,100% (active),inactive,inactive,inactive,inactive
CCC(C)c1ccc(Nc2nc(C)cc(N(CC)CCCN3CCCCC3)n2)cc1 (stereo unspecified),83% (active),55% (active),-7%,101% (active),inactive,inactive,inactive,inactive
O=c1[nH]c(NCCCNCc2cc3c(Cl)cc(Cl)cc3[nH]2)nc2ccsc12,11%,62% (active),0%,96% (active),inactive,inactive,inactive,inactive
O=C(Nc1cccc(OC2CCN(Cc3ccccc3)CC2)c1)c1ccc([N+](=O)[O-])cc1,2%,6%,3%,100% (active),inactive,inactive,inactive,inactive
CN1CCC(N2CCC(Oc3cccc(C(=O)NCCCC4CCCC4)c3)CC2)CC1,48%,41%,-3%,101% (active),inactive,inactive,inactive,inactive
O=C(/C=C/c1ccc(Cl)c(Cl)c1)NCCC(CN1CCC(c2c[nH]c3ccccc23)CC1)c1ccccc1 (stereo unspecified),42%,84% (active),-6%,100% (active),inactive,inactive,inactive,inactive
CCCCn1c(Sc2ccc(C#N)c([N+](=O)[O-])c2)nnc1-c1cc(OC)cc(OC)c1,70% (active),7%,2%,94% (active),inactive,inactive,inactive,inactive
CC(C)n1ncc2c3c(N)nc(N)nc3ccc21,6%,64% (active),-3%,98% (active),inactive,inactive,inactive,inactive
FC(F)(F)c1cc(CNCCCNc2nc3ccncc3[nH]2)ccc1Cl,15%,11%,2%,99% (active),inactive,inactive,inactive,inactive
CCn1c(=O)c(C(=O)Nc2cc(Cl)c(OC)cc2OC)nc2ccccc21,84% (active),19%,6%,86% (active),inactive,inactive,inactive,inactive
O=C(Nc1ccc(C(=O)Nc2cccc(C3=NCCN3)c2)cc1)Nc1ccc(C2=NCCN2)cc1,98% (active),-16%,-4%,96% (active),inactive,inactive,inactive,inactive
O=C(/C=C/c1ccc(Cl)c(Cl)c1)NCCCCCN1CCC(NC(=O)Nc2cccc(F)c2)CC1,6%,30%,2%,100% (active),inactive,inactive,inactive,inactive
COc1ccc(N2CCN(CCCN3CCN(C(=O)c4ccc(/C=C/c5ccc(Cl)c(Cl)c5)cc4)CC3)CC2)c(OC)c1,52% (active),47%,-3%,93% (active),inactive,inactive,inactive,inactive

Compound,growth inhibition [1],inhibition [2],inhibition [3],growth inhibition [4],outcome [5],outcome [6],outcome [7],outcome [8]
Nc1nc(N)c2c(ccc3c2ccn3Cc2ccccn2)n1,94% (active),66% (active),-1%,90% (active),inactive,inactive,inactive,inactive
NC1CCCN(Cc2cccc(-c3ccc(-c4nc5ccc(F)cc5[nH]4)cc3)c2)C1 (stereo unspecified),99% (active),40%,-3%,101% (active),inactive,inactive,inactive,inactive
Cc1cccc2[nH]c(C3CCN(CC4CCN(C(=O)/C=C/c5ccc(Cl)c(Cl)c5)CC4)CC3)nc12,79% (active),46%,0%,100% (active),inactive,inactive,inactive,inactive
COc1ccc(-c2ccc3c(-c4ccc(F)cc4)cnc(N)c3c2)cn1,86% (active),4%,-5%,99% (active),inactive,inactive,inactive,inactive
CCCC1(NC[C@@H](O)[C@H](Cc2ccccc2)NC(=O)c2cc(NCC)cc(N3CCCCS3(=O)=O)c2)CCC1,86% (active),-8%,-1%,100% (active),inactive,inactive,inactive,inactive
CC(CN(C)C)C(=O)Nc1cccc(-c2ccc(-c3nc4ccc(F)cc4[nH]3)cc2)c1 (stereo unspecified),100% (active),11%,-1%,101% (active),inactive,inactive,inactive,inactive
COc1cc(C(=O)NC2CC(C)(C)N(C)C(C)(C)C2)ccc1-c1cc2cc(Cl)c(Cl)cc2[nH]1,36%,65% (active),1%,89% (active),inactive,inactive,inactive,inactive
Clc1cc(Cl)cc(Nc2ccnc(Nc3cc(Cl)cc(Cl)c3)n2)c1,73% (active),11%,-1%,99% (active),inactive,inactive,inactive,inactive
CSC1=NC(=Nc2ccccc2C)C2(CCC(C(C)(C)C)CC2)N1c1ccccc1Cl (stereo unspecified),89% (active),3%,4%,96% (active),inactive,inactive,inactive,inactive
Cc1cc(N)c2cc(NC(=O)CCC(=O)Nc3ccc4nc(C)cc(N)c4c3)ccc2n1,77% (active),-2%,1%,85% (active),inactive,inactive,inactive,inactive
COc1ccc(-c2cccc(NC(=O)c3ccc(C#N)cc3)c2)cc1CN1CCCC1,15%,30%,-5%,98% (active),inactive,inactive,inactive,inactive
CC(C)(C)NC(=O)C(c1ccc(F)cc1)N(C(=O)c1ccc(CN2CCOCC2)o1)c1ccc(C2CCCCC2)cc1 (stereo unspecified),68% (active),0%,-12%,87% (active),inactive,inactive,inactive,inactive
COc1ccc(C(=O)Cn2nc(-c3ccc(Cl)cc3)ccc2=O)c(OC)c1,70% (active),-12%,4%,93% (active),inactive,inactive,inactive,inactive
Cc1ccc(Cl)c2sc(N3CCN(C(=O)c4ccc([N+](=O)[O-])o4)CC3)nc12,94% (active),21%,-5%,97% (active),inactive,inactive,inactive,inactive
CN(C)c1ccc(C2c3nc[nH]c3CCN2C(=O)Nc2cccc([N+](=O)[O-])c2)cc1 (stereo unspecified),15%,-5%,1%,98% (active),inactive,inactive,inactive,inactive
CC(=O)c1ccc(S(=O)(=O)N2CCC(C(=O)Nc3ccccc3N3CCCC3)CC2)cc1,99% (active),-3%,-8%,95% (active),inactive,inactive,inactive,inactive
C=C(C)C1CC=C(CN2CCC(N3CCc4cc(NC(=O)c5cc(C)on5)ccc43)C2)CC1 (stereo unspecified),95% (active),26%,0%,90% (active),inactive,inactive,inactive,inactive
N#Cc1ccc(CN2CCC(Oc3ccc(NC(=O)c4cccs4)cc3Cl)CC2)cc1,96% (active),26%,-1%,95% (active),inactive,inactive,inactive,inactive
Cc1cc(N[C@@H](Cc2ccccc2)C(=O)Nc2ccccc2)nc(Nc2ccccc2)n1,69% (active),8%,-1%,101% (active),inactive,inactive,inactive,inactive
O=C(NC1CC1)c1cnc(N2CCN(Cc3ccc(Cl)cc3)CC2)c(Cl)c1,91% (active),39%,0%,93% (active),inactive,inactive,inactive,inactive
Oc1ccc(CCNCCCCCCNCCCc2ccc(Cl)cc2)cc1O,3%,13%,-2%,87% (active),inactive,inactive,inactive,inactive
